For 39 sequences, binding signal results are on record in PMC10812921, “Transcriptional Coactivator BOB1 (OBF1, OCA-B) Modulates the Specificity of DNA Recognition by the POU-Domain Factors OCT1 and OCT2 in a Monomeric Configuration”.

The assay has as its target T1, POU2 (OCT2 POU domain);BOB1 (OBF1, OCA-B) (human;human, UniProt P09086;Q16633 175-386;1-256, |).
T1 sequence 1: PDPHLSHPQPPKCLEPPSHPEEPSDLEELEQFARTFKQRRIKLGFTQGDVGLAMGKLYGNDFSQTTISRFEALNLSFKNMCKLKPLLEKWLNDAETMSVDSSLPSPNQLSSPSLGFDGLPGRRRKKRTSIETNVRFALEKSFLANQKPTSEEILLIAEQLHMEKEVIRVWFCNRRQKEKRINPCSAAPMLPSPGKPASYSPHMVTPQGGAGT
T1 sequence 2: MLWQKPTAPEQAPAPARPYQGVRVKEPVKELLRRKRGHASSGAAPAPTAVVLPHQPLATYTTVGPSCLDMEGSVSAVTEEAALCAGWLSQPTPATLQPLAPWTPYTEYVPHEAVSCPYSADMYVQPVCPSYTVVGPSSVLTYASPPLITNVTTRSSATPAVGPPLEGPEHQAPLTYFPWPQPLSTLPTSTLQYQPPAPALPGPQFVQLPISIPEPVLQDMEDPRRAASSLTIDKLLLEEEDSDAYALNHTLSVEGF
Description: EMSA-SELEX-seq; with BOB1 (ternary complex band); 20 mM Tris-HCl pH 7.6, 140 mM NaCl, 10% glycerol, 0.5 mM EDTA, 0.05% Triton X-100, 0.1 mg/mL BSA, 0.1 mg/mL poly(dI-dC), 5 mM DTT, room temperature, 20 min; high values mean tight binding. The following applies: protein: recombinant;recombinant; copies: 1;1; dsDNA, one strand shown. Summed up:
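Binding preference is reported as the percentage of sequenced 8-mers that match a motif pattern. Tagged POU-domain proteins were made in E. coli BL21, purified under denaturing conditions and renatured. A 30 ng portion was combined with 300 ng of a PCR-amplified double-stranded random 35-nt library, with or without 28 ng coactivator protein, in 20 μL Tris–HCl pH 7.6 binding buffer for 20 min at RT. Complex bands were excised from native 6% PAGE, eluted and PCR-amplified over four rounds before Illumina sequencing.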
(In general: In EMSA bound probe runs differently from free probe, usually more slowly.)
Regarding ACCGTAAG, the binding signal is 0.0281 % of ANNNNAAN 8-mers.

Consider ACGTCAAC, for which the binding signal was 0.0165 % of ANNNNAAN 8-mers.

In the case of AAGCAAAG, the binding signal is 0.0537 % of ANNNNAAN 8-mers.

Consider AGGCTAAC, for which the binding signal is 0.0223 % of ANNNNAAN 8-mers.

On to AGAAAAAT, for which the binding signal was 0.09 % of ANNNNAAN 8-mers.

Consider AGGGGAAC, for which the binding signal is 0.0487 % of ANNNNAAN 8-mers.

Consider AAAACAAA, for which the binding signal is 0.125 % of ANNNNAAN 8-mers.

As to ACACTAAG, the binding signal was 0.0289 % of ANNNNAAN 8-mers.

As for ATTTGAAT, the binding signal is 2.32 % of ANNNNAAN 8-mers.

Turning to AGAACAAT, the binding signal is 0.038 % of ANNNNAAN 8-mers.

Consider AAGAAAAA, for which the binding signal was 0.0669 % of ANNNNAAN 8-mers.

Regarding ATGTCAAA, the binding signal was 0.0652 % of ANNNNAAN 8-mers.

For ATAATAAC, the binding signal is 0.0603 % of ANNNNAAN 8-mers.

As for AAATGAAG, the binding signal was 0.2 % of ANNNNAAN 8-mers.

Consider AGTGCAAC, for which the binding signal was 0.0215 % of ANNNNAAN 8-mers.

For the sequence AATTTAAT, the binding signal was 0.162 % of ANNNNAAN 8-mers.

With AGAGCAAC, the binding signal is 0.0206 % of ANNNNAAN 8-mers.

On to ACTTGAAG, for which the binding signal is 0.0239 % of ANNNNAAN 8-mers.

As for ATCATAAA, the binding signal is 0.0586 % of ANNNNAAN 8-mers.

Turning to ACGGGAAT, the binding signal is 0.0759 % of ANNNNAAN 8-mers.

Turning to ATGAAAAA, the binding signal was 0.121 % of ANNNNAAN 8-mers.

For the sequence ACTGAAAA, the binding signal was 0.0363 % of ANNNNAAN 8-mers.

With ACCTCAAA, the binding signal was 0.0256 % of ANNNNAAN 8-mers.

Regarding ACACGAAC, the binding signal is 0.0124 % of ANNNNAAN 8-mers.

Take ATTCAAAT: the binding signal was 1.95 % of ANNNNAAN 8-mers.

AACCGAAT: the binding signal was 0.0487 % of ANNNNAAN 8-mers.

On to ACGGTAAA, for which the binding signal is 0.0504 % of ANNNNAAN 8-mers.

ACGTTAAT: the binding signal was 0.102 % of ANNNNAAN 8-mers.

Turning to ACCGTAAC, the binding signal is 0.0272 % of ANNNNAAN 8-mers.

As to ACTAGAAG, the binding signal was 0.0231 % of ANNNNAAN 8-mers.

With ATAGCAAC, the binding signal is 0.0405 % of ANNNNAAN 8-mers.

As for ACGTAAAA, the binding signal was 0.0537 % of ANNNNAAN 8-mers.

Regarding AGTCGAAT, the binding signal is 0.0611 % of ANNNNAAN 8-mers.

On to ATAGAAAG, for which the binding signal is 0.0487 % of ANNNNAAN 8-mers.

As to ACTACAAT, the binding signal is 0.0338 % of ANNNNAAN 8-mers.

Consider ACACTAAA, for which the binding signal was 0.0173 % of ANNNNAAN 8-mers.

Turning to AGGAAAAG, the binding signal is 0.0702 % of ANNNNAAN 8-mers.

With ACTCTAAT, the binding signal was 0.0405 % of ANNNNAAN 8-mers.

Take ACCTCAAT: the binding signal was 0.0289 % of ANNNNAAN 8-mers.
